PMC7862700, “An all-to-all approach to the identification of sequence-specific readers for epigenetic DNA modifications on cytosine”

Legend:
Assay in all cases: DAPPL (digital affinity profiling via proximity ligation, sequencing); 10 mM Tris-HCl pH 7.5, 50 mM NaCl, 1 mM DTT, 4% glycerol, room temperature, 30 min; GST-TFs on glutathione beads, 16-mer random dsDNA library, 0.1% formaldehyde crosslink after washing; high values mean tight binding
[1] = biological target: T1, FLI1 (Homo sapiens, UniProt Q01543 1-452); settings: protein: recombinant; tags: N-terminal GST; dsDNA, one strand shown
T1 sequence: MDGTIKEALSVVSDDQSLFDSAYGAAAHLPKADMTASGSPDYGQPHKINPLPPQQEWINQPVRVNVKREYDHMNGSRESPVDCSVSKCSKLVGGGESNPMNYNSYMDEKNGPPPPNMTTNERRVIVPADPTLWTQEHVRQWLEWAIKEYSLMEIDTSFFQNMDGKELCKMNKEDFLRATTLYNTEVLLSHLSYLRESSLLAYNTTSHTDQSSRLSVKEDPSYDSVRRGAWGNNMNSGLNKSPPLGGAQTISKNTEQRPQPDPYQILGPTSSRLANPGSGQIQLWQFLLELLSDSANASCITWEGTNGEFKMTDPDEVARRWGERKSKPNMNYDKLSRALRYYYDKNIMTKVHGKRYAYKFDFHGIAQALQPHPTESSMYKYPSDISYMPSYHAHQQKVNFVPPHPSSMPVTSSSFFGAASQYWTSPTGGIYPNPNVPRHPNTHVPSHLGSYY
Procedure, shortened: (§1)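 GST fusions of human transcription factors were expressed in yeast and captured with glutathione beads. Once given DNA barcodes and pooled alongside a tag-only sample, they were incubated for 30 min at room temperature with 200 nmole of a random double-stranded 16-mer DNA library in Tris/NaCl/DTT/glycerol buffer, then washed, crosslinked (0.1% formaldehyde), proximity-ligated, PCR-amplified and sequenced on an Illumina NextSeq500. The binding signal of each hexamer is its read frequency for a factor divided by its frequency for the tag-only sample.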

[2] = biological target: T2, ELK1 (Homo sapiens, UniProt P19419 1-428); settings: protein: recombinant; tags: N-terminal GST; dsDNA, one strand shown
T2 sequence: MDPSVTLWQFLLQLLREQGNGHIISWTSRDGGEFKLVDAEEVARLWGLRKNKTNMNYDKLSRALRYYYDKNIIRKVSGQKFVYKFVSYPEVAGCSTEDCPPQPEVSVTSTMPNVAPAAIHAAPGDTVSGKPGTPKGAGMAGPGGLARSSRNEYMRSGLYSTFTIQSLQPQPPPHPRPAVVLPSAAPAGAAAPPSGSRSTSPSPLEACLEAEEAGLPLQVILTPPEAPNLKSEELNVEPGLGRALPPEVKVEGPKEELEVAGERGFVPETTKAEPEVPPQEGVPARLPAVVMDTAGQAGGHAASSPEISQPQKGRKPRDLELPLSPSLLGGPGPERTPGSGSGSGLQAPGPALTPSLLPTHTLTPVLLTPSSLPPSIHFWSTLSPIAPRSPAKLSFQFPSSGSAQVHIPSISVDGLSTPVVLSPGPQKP
Procedure, shortened: as §1

[3] = biological target: T3, GABPA (Homo sapiens, UniProt Q06546 1-454); settings: protein: recombinant; tags: N-terminal GST; dsDNA, one strand shown
T3 sequence: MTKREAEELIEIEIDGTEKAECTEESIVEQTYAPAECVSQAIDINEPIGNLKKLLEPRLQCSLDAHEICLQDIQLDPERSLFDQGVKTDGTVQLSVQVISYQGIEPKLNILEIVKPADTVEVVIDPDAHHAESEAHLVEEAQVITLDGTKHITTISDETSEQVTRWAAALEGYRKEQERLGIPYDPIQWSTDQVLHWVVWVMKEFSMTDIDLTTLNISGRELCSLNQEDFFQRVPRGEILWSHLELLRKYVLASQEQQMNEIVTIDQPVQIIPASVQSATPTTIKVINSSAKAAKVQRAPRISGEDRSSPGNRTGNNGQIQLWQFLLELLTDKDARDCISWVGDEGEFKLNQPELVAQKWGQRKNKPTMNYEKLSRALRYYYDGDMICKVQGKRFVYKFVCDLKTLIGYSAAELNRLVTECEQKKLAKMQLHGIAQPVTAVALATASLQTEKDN
Procedure, shortened: as §1

[4] = biological target: T4, ERG (Homo sapiens, UniProt P11308 1-479); settings: protein: recombinant; tags: N-terminal GST; dsDNA, one strand shown
T4 sequence: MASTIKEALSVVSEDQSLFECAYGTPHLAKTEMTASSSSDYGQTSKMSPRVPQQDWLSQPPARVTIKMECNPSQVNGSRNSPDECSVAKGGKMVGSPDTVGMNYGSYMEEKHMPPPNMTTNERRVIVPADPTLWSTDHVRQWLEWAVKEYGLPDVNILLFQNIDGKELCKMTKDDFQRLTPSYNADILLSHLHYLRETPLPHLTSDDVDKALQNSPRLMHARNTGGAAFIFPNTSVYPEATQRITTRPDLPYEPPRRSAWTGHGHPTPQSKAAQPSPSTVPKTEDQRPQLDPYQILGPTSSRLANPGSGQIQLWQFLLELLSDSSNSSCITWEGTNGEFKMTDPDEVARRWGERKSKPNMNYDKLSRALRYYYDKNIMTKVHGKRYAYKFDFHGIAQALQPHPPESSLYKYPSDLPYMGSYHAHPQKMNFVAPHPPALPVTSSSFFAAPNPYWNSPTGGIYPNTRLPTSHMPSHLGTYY
Procedure, shortened: as §1

[5] = biological target: ELF1 (Homo sapiens, UniProt P32519 1-619); settings: protein: recombinant; tags: N-terminal GST; dsDNA, one strand shown
Sequence of ELF1 (P32519 whole entry): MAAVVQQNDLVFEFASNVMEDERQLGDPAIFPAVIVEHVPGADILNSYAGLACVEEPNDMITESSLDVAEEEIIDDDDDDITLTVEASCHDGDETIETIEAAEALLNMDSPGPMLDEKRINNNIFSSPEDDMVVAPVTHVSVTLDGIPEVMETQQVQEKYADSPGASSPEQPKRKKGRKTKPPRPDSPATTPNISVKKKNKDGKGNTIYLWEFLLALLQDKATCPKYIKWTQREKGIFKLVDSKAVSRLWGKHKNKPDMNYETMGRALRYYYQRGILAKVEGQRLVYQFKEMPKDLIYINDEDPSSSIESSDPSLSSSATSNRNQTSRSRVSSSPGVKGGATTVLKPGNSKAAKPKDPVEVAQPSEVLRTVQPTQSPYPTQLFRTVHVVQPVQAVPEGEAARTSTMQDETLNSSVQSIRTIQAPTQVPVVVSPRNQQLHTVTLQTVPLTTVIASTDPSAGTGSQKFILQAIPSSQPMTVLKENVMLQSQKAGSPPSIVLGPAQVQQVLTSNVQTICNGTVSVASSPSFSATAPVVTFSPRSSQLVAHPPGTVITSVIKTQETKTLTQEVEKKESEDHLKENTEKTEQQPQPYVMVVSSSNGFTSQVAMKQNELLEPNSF
Procedure, shortened: as §1

[6] = biological target: T5, EHF (Homo sapiens, UniProt Q9NZC4 1-300); settings: protein: recombinant; tags: N-terminal GST; dsDNA, one strand shown
T5 sequence: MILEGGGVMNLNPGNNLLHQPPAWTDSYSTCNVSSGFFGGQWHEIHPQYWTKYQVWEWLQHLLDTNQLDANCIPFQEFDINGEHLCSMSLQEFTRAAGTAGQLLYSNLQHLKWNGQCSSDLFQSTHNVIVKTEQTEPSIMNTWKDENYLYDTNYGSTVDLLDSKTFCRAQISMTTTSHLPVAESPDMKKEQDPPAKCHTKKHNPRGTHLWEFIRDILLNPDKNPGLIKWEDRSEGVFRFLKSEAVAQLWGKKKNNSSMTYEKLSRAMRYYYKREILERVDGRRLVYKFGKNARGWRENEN
Procedure, shortened: as §1

[7] = biological target: SPI1 (Homo sapiens, UniProt P17947 1-270); settings: protein: recombinant; tags: N-terminal GST; dsDNA, one strand shown
Procedure, shortened: as §1

[8] = biological target: SPIB (Homo sapiens, UniProt Q01892 1-262); settings: protein: recombinant; tags: N-terminal GST; dsDNA, one strand shown
Sequence of SPIB (Q01892 whole entry): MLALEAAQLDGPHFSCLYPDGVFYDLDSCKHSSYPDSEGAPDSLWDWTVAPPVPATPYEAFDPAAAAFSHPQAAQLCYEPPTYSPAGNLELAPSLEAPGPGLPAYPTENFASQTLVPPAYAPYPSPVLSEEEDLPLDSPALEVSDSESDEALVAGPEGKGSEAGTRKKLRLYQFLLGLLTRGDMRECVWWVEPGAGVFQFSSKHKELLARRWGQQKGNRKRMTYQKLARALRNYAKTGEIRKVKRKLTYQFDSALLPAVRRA
Procedure, shortened: as §1

[9] = biological target: T6, ELK3 (Homo sapiens, UniProt P41970 1-407); settings: protein: recombinant; tags: N-terminal GST; dsDNA, one strand shown
T6 sequence: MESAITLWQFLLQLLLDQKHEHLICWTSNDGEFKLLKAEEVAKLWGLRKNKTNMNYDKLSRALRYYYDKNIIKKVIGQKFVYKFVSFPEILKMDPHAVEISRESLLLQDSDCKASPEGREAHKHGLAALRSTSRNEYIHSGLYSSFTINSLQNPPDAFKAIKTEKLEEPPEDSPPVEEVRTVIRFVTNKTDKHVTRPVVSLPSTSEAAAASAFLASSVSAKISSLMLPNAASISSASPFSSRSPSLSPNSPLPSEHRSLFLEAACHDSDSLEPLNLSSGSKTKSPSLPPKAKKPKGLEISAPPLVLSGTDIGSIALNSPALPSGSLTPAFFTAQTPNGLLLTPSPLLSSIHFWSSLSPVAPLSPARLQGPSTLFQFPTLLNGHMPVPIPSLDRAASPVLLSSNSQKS
Procedure, shortened: as §1

[10] = biological target: T7, FEV (Homo sapiens, UniProt Q99581 1-238); settings: protein: recombinant; tags: N-terminal GST; dsDNA, one strand shown
T7 sequence: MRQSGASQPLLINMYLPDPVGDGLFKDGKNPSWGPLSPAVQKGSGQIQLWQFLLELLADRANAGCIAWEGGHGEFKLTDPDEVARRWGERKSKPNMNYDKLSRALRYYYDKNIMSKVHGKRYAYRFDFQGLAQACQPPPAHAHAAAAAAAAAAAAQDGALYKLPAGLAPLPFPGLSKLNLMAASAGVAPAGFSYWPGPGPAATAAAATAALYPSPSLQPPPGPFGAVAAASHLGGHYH
Procedure, shortened: as §1

[11] = biological target: ETV5 (Homo sapiens, UniProt P41161 1-510); settings: protein: recombinant; tags: N-terminal GST; dsDNA, one strand shown
Sequence of ETV5 (P41161 whole entry): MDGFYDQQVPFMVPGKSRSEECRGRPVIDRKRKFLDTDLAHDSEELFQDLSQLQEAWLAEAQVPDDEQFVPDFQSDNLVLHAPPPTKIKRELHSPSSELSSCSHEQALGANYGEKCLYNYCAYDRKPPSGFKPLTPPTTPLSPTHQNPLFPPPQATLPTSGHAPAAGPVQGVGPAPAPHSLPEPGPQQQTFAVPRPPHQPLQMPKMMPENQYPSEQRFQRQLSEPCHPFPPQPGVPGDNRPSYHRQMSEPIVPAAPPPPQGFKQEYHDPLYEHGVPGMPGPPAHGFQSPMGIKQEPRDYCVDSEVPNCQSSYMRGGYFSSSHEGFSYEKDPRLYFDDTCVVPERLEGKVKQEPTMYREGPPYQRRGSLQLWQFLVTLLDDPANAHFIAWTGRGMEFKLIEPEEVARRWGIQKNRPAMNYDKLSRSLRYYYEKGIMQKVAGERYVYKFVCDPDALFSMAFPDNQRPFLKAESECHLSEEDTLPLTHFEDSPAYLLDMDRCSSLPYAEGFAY
Procedure, shortened: as §1

[12] = biological target: HSF1 (Homo sapiens, UniProt Q00613 1-529); settings: protein: recombinant; tags: N-terminal GST; chain copies: 3; dsDNA, one strand shown
Sequence of HSF1 (Q00613 whole entry): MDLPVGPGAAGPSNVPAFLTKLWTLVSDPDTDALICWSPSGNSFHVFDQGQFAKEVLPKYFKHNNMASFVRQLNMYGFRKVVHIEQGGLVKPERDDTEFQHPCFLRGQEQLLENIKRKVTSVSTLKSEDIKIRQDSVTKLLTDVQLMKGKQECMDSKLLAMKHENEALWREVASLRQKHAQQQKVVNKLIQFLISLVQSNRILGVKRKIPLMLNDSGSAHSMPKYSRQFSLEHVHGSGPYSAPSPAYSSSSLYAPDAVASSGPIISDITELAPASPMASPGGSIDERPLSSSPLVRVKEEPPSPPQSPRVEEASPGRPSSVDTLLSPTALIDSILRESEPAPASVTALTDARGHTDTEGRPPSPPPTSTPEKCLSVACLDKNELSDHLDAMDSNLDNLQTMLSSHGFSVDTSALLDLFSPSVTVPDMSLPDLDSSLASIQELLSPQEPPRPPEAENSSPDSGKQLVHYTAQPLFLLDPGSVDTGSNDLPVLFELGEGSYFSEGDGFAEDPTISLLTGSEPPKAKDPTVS
Procedure, shortened: as §1

[13] = biological target: T8, SPIC (Homo sapiens, UniProt Q8N5J4 1-248); settings: protein: recombinant; tags: N-terminal GST; dsDNA, one strand shown
T8 sequence: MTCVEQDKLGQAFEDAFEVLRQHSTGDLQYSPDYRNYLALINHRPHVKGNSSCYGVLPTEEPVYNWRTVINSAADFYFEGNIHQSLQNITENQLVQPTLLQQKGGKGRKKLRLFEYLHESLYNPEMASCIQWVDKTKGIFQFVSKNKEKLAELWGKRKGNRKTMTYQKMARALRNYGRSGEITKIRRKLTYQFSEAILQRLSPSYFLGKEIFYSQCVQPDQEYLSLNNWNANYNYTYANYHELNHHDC
Procedure, shortened: as §1

[14] = biological target: ELF4 (Homo sapiens, UniProt Q99607 1-663); settings: protein: recombinant; tags: N-terminal GST; dsDNA, one strand shown
Sequence of ELF4 (Q99607 whole entry): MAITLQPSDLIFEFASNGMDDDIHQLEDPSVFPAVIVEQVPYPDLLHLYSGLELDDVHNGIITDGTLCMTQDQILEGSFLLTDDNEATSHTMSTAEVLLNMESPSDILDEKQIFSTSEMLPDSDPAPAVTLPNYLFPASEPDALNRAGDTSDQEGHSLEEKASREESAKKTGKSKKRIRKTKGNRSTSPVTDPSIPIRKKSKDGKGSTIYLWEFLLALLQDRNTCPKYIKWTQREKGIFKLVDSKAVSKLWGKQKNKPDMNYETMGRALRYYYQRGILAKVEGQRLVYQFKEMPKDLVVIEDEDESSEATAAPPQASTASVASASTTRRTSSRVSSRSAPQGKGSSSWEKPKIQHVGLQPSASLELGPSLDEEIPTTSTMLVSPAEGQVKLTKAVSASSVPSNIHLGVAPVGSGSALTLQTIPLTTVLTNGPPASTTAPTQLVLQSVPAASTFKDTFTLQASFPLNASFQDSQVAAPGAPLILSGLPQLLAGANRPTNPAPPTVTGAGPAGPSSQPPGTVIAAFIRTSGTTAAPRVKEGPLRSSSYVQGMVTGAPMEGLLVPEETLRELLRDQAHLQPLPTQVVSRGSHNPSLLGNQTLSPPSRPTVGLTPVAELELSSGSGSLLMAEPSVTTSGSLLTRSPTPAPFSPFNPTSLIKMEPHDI
Procedure, shortened: as §1

[15] = biological target: T9, ELK4 (Homo sapiens, UniProt P28324-2 1-405); settings: protein: recombinant; tags: N-terminal GST; dsDNA, one strand shown
T9 sequence: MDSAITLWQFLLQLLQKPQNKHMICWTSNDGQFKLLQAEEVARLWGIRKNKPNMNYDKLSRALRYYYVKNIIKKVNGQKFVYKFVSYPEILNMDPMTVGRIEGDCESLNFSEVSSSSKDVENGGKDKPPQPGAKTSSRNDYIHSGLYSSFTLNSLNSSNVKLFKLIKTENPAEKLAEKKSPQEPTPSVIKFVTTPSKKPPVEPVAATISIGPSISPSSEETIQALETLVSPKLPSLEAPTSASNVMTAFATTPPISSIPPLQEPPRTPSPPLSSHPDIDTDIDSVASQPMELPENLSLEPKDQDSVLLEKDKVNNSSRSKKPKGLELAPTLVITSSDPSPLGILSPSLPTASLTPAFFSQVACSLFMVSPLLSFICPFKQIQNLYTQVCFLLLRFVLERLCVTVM
Procedure, shortened: as §1

[16] = biological target: T10, ETV2 (Homo sapiens, UniProt O00321 1-342); settings: protein: recombinant; tags: N-terminal GST; dsDNA, one strand shown
T10 sequence: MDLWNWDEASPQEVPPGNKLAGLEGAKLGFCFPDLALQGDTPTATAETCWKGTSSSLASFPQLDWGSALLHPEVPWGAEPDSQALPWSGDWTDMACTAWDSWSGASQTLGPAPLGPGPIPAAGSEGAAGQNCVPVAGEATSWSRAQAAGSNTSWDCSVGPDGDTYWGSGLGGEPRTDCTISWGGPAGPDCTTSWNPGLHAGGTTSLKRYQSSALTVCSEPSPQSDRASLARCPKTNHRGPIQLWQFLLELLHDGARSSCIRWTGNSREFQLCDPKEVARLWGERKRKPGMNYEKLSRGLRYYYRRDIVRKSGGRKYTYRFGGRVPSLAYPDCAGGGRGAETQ
Procedure, shortened: as §1

[17] = biological target: T11, ELF3 (Homo sapiens, UniProt P78545 1-371); settings: protein: recombinant; tags: N-terminal GST; dsDNA, one strand shown
T11 sequence: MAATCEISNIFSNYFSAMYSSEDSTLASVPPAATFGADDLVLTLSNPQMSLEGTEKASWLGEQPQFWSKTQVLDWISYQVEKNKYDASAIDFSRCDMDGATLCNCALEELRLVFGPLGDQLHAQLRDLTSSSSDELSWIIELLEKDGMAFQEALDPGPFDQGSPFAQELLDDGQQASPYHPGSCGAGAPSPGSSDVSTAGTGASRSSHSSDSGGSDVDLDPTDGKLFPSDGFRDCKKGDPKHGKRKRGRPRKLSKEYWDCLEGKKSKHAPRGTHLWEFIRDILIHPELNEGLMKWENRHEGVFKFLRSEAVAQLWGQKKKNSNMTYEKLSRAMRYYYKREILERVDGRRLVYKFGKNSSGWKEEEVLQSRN
Procedure, shortened: as §1

[18] = biological target: ETV1 (Homo sapiens, UniProt P50549 1-477); settings: protein: recombinant; tags: N-terminal GST; dsDNA, one strand shown
Sequence of ETV1 (P50549 whole entry): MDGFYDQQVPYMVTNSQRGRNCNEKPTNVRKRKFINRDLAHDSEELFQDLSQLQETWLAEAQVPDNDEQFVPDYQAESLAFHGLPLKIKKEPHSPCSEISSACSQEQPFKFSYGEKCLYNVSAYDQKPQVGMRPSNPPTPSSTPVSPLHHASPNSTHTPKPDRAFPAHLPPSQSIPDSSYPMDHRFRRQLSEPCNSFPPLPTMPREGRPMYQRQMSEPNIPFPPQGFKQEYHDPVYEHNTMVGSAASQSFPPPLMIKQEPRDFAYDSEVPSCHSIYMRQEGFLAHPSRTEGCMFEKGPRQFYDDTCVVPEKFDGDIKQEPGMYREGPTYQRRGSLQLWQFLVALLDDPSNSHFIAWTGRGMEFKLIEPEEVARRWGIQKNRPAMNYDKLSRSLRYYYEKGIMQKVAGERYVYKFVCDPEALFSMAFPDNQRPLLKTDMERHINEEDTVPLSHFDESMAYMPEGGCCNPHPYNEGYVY
Procedure, shortened: as §1

AGTTCC
binding signal [1]: 2.16 fold enrichment (6-mer frequency, TF over GST control) | binding signal [2]: 2.17 fold enrichment (6-mer frequency, TF over GST control) | binding signal [3]: 1.9 fold enrichment (6-mer frequency, TF over GST control) | binding signal [4]: 2.2 fold enrichment (6-mer frequency, TF over GST control) | binding signal [5]: 1.95 fold enrichment (6-mer frequency, TF over GST control) | binding signal [6]: 2.11 fold enrichment (6-mer frequency, TF over GST control) | binding signal [7]: 2.62 fold enrichment (6-mer frequency, TF over GST control) | binding signal [8]: 2.36 fold enrichment (6-mer frequency, TF over GST control) | binding signal [9]: 1.99 fold enrichment (6-mer frequency, TF over GST control) | binding signal [10]: 1.96 fold enrichment (6-mer frequency, TF over GST control) | binding signal [11]: 2.29 fold enrichment (6-mer frequency, TF over GST control) | binding signal [12]: 1.34 fold enrichment (6-mer frequency, TF over GST control) | binding signal [13]: 2.42 fold enrichment (6-mer frequency, TF over GST control) | binding signal [14]: 1.97 fold enrichment (6-mer frequency, TF over GST control) | binding signal [15]: 1.98 fold enrichment (6-mer frequency, TF over GST control) | binding signal [16]: 1.88 fold enrichment (6-mer frequency, TF over GST control) | binding signal [17]: 2.05 fold enrichment (6-mer frequency, TF over GST control) | binding signal [18]: 2.21 fold enrichment (6-mer frequency, TF over GST control)
